High-throughput results from PubChem.
BoNT F protease – BoNT/F light chain protease inhibitors, primary screen, biochemical, flow cytometry, MLPCN library. Multiplex microsphere protease cleavage assay. inhibition, % at 10 µM. hit rate 0.22% among 360,000. AID 588497, 2011; in the data active means inhibition above about 35%, passing the limit was not always enough; inconclusive means no clear call, values can overlap the other calls
MazF activator – activators of E. coli MazEF toxin-antitoxin RNase, primary screen, biochemical, fluorescence, uHTS | FAM/BHQ RNA-DNA oligo cleavage fluorescence, 5 h | Endoribonuclease toxin MazF (Escherichia coli (strain K12)), P0AE70 | activation, % at 20 µM | AID 504720, 2011 | hit rate 0.32% among 350,000; in the data active means activation above about 50%
Target sequence (P0AE70 whole entry, looked up): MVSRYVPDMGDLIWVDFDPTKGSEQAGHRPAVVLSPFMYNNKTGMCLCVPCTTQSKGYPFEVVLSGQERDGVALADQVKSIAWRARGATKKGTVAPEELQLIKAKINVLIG
Anthrax LF inh2 – Bacillus anthracis LF protease inhibitors, primary screen, biochemical, multiplex microsphere, MLPCN library. Lethal factor (Bacillus anthracis), P15917. inhibition, % at 10 µM. multiplex microsphere protease cleavage assay. hit rate 0.12% among 360,000
Bead autofluor – compound fluorescence in toxin protease inhibitor counterscreen | compound autofluorescence counterscreen, microsphere flow cytometry; stronger effect = higher value | fluorescence intensity (no concentration beside the values) | hit rate 3.1% among 360,000; in the data active means fluorescence intensity above about 16000; inconclusive means no clear call, values can overlap the other calls
BoNT A protease – BoNT/A light chain protease inhibitors, primary screen, biochemical, flow cytometry, MLPCN library; hit rate 0.17% among 360,000; multiplex microsphere protease substrate cleavage; inhibition, % at 10 µM; AID 588499, 2011; Botulinum neurotoxin type A light chain protease (Clostridium botulinum A str. ATCC 3502)
A number is an active result; . = inactive; ? = inconclusive; / = not tested or not shown. An excerpt weighted towards active compounds, which were near 3.7% of everything screened. Unless noted, no stated cut-off is given here; in the data, active means inhibition above about 30%; inconclusive means no clear call, values can overlap the other calls; inactive means below that.

SMILES | BoNT F protease | MazF activator | Anthrax LF inh2 | Bead autofluor | BoNT A protease
COc1cc(C(=O)Nc2cccc(C(C)=O)c2)cc(OC)c1OC | . | . | . | . | .
c1ccc(Cc2nn3c(Cn4nnc5ccccc54)nnc3s2)cc1 | . | . | . | 22542 | ?
COCCNC(=O)C1CCCN(C(=O)c2cc(-c3cccs3)oc2C)CC1 (configuration not stated) | . | / | . | . | .
S=c1[nH]nc(COc2ccc(Cl)cc2)o1 | . | . | . | 19965 | ?
C=CCn1c(SCCOc2ccc(OC)cc2)nnc1C(CO)NC(=O)c1ccc(OC)cc1 (configuration not stated) | . | . | . | 16235 | .
CCOC(=O)CC(NC(=O)C(CC)c1ccccc1)c1ccccc1Cl (configuration not stated) | . | . | . | . | .
CCCOc1ccc2c(=O)c(N3C(=O)c4ccccc4C3=O)c(C)oc2c1 | . | . | . | 20166 | .
COc1ccc(-c2coc3c(C(=O)NCC(C)C)cccc23)c(C)c1 | . | / | . | . | .
COc1cc(OC)cc(C(=O)N(Cc2ccco2)c2c(N)n(Cc3ccccc3)c(=O)[nH]c2=O)c1 | . | . | . | . | .
Cc1ccccc1-n1c(O)c(/C=C2/C(c3ccccc3)=Nc3ccccc32)c(=O)[nH]c1=O | . | . | . | . | 47
CC1(C(=O)Nc2c(F)c(F)c(F)c(F)c2F)CC1(Br)Br (configuration not stated) | ? | . | 31 | . | .
O=C(COC(=O)/C=C/c1ccc(C(F)(F)F)cc1)NCc1ccco1 | . | . | . | . | .
CC(=NCCN1CCOCC1)c1c(O)n(C2CCCCC2)c(=O)[nH]c1=O | . | . | . | 24874 | .
Cc1c(NC(=O)/C(C#N)=C/c2ccc(-c3ccc(Cl)c(Cl)c3)o2)c(=O)n(-c2ccccc2)n1C | . | . | . | . | .
CC(C)(C)OC(=O)N1CC2(CCCCC2)CC1Cc1ccc(C(F)(F)F)cc1 (configuration not stated) | . | . | . | . | .
O=C(Nc1cccc(C(=O)N2CCOCC2)c1)C1CCCCC1 | . | / | . | . | .
CCCc1cc(=O)n2[nH]c(-c3ccco3)nc2n1 | . | . | . | 23273 | .
Cc1cc(OC2CCCCC2)nc(-c2ccccc2O)n1 | . | . | . | 22117 | ?
Cc1nc(-c2cccnc2)sc1C(=O)Nc1cccc(C(F)(F)F)c1 | . | . | . | 22572 | ?
CC1CN(c2nc3ccccc3nc2C(C#N)C(=O)OC2CCCCC2)CC(C)O1 (configuration not stated) | . | . | . | 21164 | ?
COc1ccc(NC(=O)C2(c3ccccc3)CCCC2)cc1 | . | . | . | . | .
O=c1[nH]c(N/N=C/c2ccccc2)nc2ccccc12 | . | . | . | 16682 | .
CCOC(=O)c1cc(CC)sc1NC(=O)c1cc([N+](=O)[O-])ccc1N1CCOCC1 | . | . | . | . | .
CC(=O)Nc1cc(-c2ccc(CO)cc2)cn2c(-c3cccc(C(F)(F)F)c3)cnc12 | . | / | . | . | .
CCOC(=O)N1CCN(S(=O)(=O)c2cc([N+](=O)[O-])ccc2C)CC1 | . | . | . | . | .
SMILES | BoNT F protease | MazF activator | Anthrax LF inh2 | Bead autofluor | BoNT A protease
COc1ccc(CCn2c(Br)nc3c2c(=O)[nH]c(=O)n3C)cc1 | . | . | . | 17013 | .
CC1(C)CC(NC(=O)c2cc(S(=O)(=O)N3CCOCC3)c(Cl)cc2Cl)CC(C)(C)N1 | ? | . | ? | ? | ?
CN(C)c1ccc(NC(=O)c2sc(SCC(=O)Nc3ccc(Br)cc3)nc2N)cc1 | . | . | . | . | .
FC(F)(F)c1ccccc1CN1CCN(Cc2ccccc2)CC1 | . | . | . | . | .
COCCCNC(=O)c1c(N)n(-c2ccc3c(c2)OCO3)c2nc3ccccc3nc12 | . | . | . | . | .
C=CCn1c(C)cc(C(=O)CSc2nc3ccccc3[nH]2)c1C | . | . | . | 23335 | ?
COc1ccc(CCn2c(=S)[nH]c3ccc(N4CCOCC4)cc3c2=O)cc1OC | . | . | . | . | .
O=C1CSC(c2ccccc2)N1Cc1ccccc1 (configuration not stated) | ? | / | . | 16347 | .
CCNC(=O)N1C(=O)C2(OCCO2)c2ccccc21 | . | . | . | . | .
CCCCCCN1C[C@H](n2cc(-c3ccc(F)cc3)nn2)[C@@H](O)C[C@@H]1c1ccc(C)cc1 | . | . | . | . | .
CCCn1c(N)c(N(CCOC)C(=O)CSc2cc(C)c3ccccc3n2)c(=O)[nH]c1=O | . | . | . | . | .
